Data as given in PubChem BioAssay AID588453 (National Center for Advancing Translational Sciences (NCATS), 2011).
Several values for one entry are separate records, joined by “and”; a condition that tells them apart may be missing. Identical values can stand only once. Among all 390,000 compounds or so, about 4,000 (1%) were called active. A call without a number means that no potency is given here. Not shown: some 4% with an inconclusive outcome. This is one part of a sample in which actives are shown more often than they occur. The call rests on the fitted dose curve; in most records, active means well fitted inhibition curve with a large enough effect; inconclusive means small, poorly fitted or top-dose-only effect; inactive means no such curve, though single readings can be large or run the other way. A structure can be active in one record and inactive in another.

The molecules below were run against Thioredoxin reductase 1, cytoplasmic (Rattus norvegicus) (UniProt O89049) (assay: qHTS Assay for Inhibitors of Mammalian Selenoprotein Thioredoxin Reductase 1 (TrxR1): qHTS). Conditions: recombinant rTrxR1, NADPH fluorescence consumption, selenite substrate; series mostly up to 114 µM.
Chain of Thioredoxin reductase 1, cytoplasmic (Rattus norvegicus) (O89049 whole entry, looked up): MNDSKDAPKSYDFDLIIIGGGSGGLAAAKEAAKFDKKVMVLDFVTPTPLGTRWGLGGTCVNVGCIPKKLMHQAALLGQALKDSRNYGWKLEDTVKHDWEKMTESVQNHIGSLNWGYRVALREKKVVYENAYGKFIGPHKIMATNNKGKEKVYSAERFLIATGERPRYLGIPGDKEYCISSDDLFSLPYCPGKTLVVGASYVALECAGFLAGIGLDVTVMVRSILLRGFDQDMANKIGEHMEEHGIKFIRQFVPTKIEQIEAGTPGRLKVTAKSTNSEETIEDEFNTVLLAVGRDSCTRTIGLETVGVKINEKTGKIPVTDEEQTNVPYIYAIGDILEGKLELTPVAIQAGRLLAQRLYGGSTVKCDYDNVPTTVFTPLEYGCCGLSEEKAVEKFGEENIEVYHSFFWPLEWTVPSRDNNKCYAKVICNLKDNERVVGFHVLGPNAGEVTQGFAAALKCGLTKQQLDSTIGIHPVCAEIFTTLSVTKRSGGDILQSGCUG
Outline: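 Rat TrxR1 (90 nM in the dispensed reagent) was pre-reduced with 400 uM NADPH for 5 min at room temperature, then incubated with compound for 15 min. After 400 uM selenite was added, NADPH fluorescence (Ex 340/Em 450 nm) was followed for 8 min.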
Further: nearly all actives have a fitted effect of over 65% in size.
Potency means the concentration at half of the fitted maximal effect.

SMILES	Potency
O=S(=O)(c1ccc(Cl)cc1)c1nnn2c1nc(NC1CCCC1)c1sccc12	inactive
Cc1ccc(CNC(=O)CCNS(=O)(=O)c2ccc3c(c2)oc(=O)n3C)cc1	inactive
Cc1cc(NC(=O)CSc2nc(=O)cc(N)n2-c2ccc(F)cc2)no1	inactive
O=C1C=CC(=O)N1c1ccc(N2CCCCC2)cc1	0.708 µM (active)
CCS(=O)(=O)c1ncc(N(Cc2ccc(F)cc2)Cc2ccco2)c(C(=O)Nc2cc(C)ccc2C)n1	inactive
Cn1c(=O)cc(OCC(=O)N2CCN(c3ccccc3)CC2)c2ccccc21	inactive
COc1ccc(-c2ccc(OC)c(C3C4C=CCC(C)C4C(=O)N3Cc3ccccc3)c2)cc1C (configuration not stated)	inactive
O=C(/C=C/Sc1ncn[nH]1)c1ccc(Cl)cc1	0.447 µM (active)
C=C1CCN(C(CC(C)C)C(=O)N2CCOCC2)S(=O)(=O)c2ccccc21 (configuration not stated)	inactive
Cc1ccccc1CN1C[C@@H]2C[C@@H](c3cn(C)nc3-c3ccccc3)N3CCC[C@@]23C1=O	44.7 µM (active)
Cc1cccc(N2CCN(C(c3ccc(N(C)C)cc3)c3nnnn3C(C)(C)C)CC2)c1C (configuration not stated)	11.2 µM (active)
Cc1ccc(C)n1-c1ccncc1	inactive
COc1ccc(-c2nc(=N)sn2-c2ccccc2)cc1	inactive
Cc1ccc(COC(=O)CN2C(=O)NC3(CCCC3)C2=O)cc1	inactive
COc1cccc(N2CC(NC(=O)/C=C\c3ccccc3)CC2=O)c1 (configuration not stated)	inactive
Cc1cc(Nc2cc(N3CCN(C)CC3)nc(Sc3ccc(NC(=O)C4CC4)cc3)n2)n[nH]1	inactive
COC(=O)C(CC(C)C)NS(=O)(=O)c1cc(Br)ccc1Br (configuration not stated)	inactive
C=CC(=O)Nc1ccc(Nc2ccnc(Nc3ccc(N4CCN(C)CC4)cc3)n2)cc1	12.6 µM (active)
COc1ccccc1-n1c(=S)[nH]c2c(sc(=S)n2-c2ccc(C)cc2C)c1=O	inactive
CC(=O)Nc1ccc(NC(=O)CSc2nnc3c4cc(Br)ccc4n(C)c3n2)cc1	inactive
CCCn1c(=O)c2[nH]c(-c3ccc(OCC(=O)NCCN)cc3)nc2n(CCC)c1=O	inactive
COc1cccc(NC(=O)COC(=O)/C=C/c2ccco2)c1	39.8 µM (active)
CCCN(CCC)c1c([N+](=O)[O-])c(=O)oc2ccccc12	inactive
COc1cc(COCC(O)CN2CCN(Cc3ccc4c(c3)OCO4)CC2)cc(OC)c1OC (configuration not stated)	inactive
CC(=O)OCC(NC(=O)C(Cc1ccccc1)NC(=O)OC(C)(C)C)C1OC(n2ccc(=O)[nH]c2=O)C(OC(C)=O)C1OC(C)=O (configuration not stated)	inactive

SMILES	Potency
O=C(Cn1c(-c2cccs2)cc2ccccc21)NCCc1ccc(Cl)cc1	inactive
CN(C)c1ccc(/C=C/c2c3ccccc3nc3ccccc23)cc1	inactive
COc1cccc(C(=O)NC(=O)Nc2ccc(-c3cc(C(F)(F)F)nn3-c3ccccc3)cc2)c1	inactive
O=C(NCc1cccnc1)C(=O)NCC(c1cccnc1)N1CCN(c2ccccc2)CC1 (configuration not stated)	inactive
CCOc1ccc(C(C)=O)cc1COC(=O)CN1C(=O)NC2(CCCC2)C1=O	28.2 µM (active)
COc1ccc(-c2nc(CS(=O)CC(=O)N3CCc4ccccc4C3)c(C)o2)cc1 (configuration not stated)	7.94 µM (active)
CCOC(=O)Cc1ccc(NC(=O)Nc2c[nH]c(=O)[nH]c2=O)cc1	inactive
CC1(C)C(=O)Nc2ccccc2N1C(=O)COC(=O)Cn1cnc2ccccc2c1=O	inactive
CCOc1ccccc1CNC(=O)c1cnc2c(-c3ccc(OCC)c(OCC)c3)c(C)nn2c1C	inactive
Cc1ccc(NC(=O)CN2c3ccccc3S(=O)(=O)c3ccccc32)cc1F	inactive
Cc1ccc(NC(=O)CSc2nc3ccccc3c3nc(CCn4cncc4C)nn23)cc1F	inactive
COc1cc(OC)cc(C(=O)NCCc2csc3nc(-c4ccccc4F)nn23)c1	inactive
COc1ccc(NS(=O)(=O)c2cc(NC(=O)CC(=O)c3ccc([N+](=O)[O-])cc3)ccc2C)cc1	inactive
Cc1cc(C)c2c(n1)nn1c(-n3ccnc3)cc(C)nc21	8.91 µM (active)
Cc1ccc(/C=C/C(=O)Nc2ccc([N+](=O)[O-])c(NC(=O)/C=C/c3ccc(C)o3)c2)o1	25.1 µM (active)
Cc1ccc(Cn2cnc3c(cnn3C(C)(C)C)c2=O)c(F)c1	inactive
COc1cn(CC(=O)Nc2cccc(C)c2C)c(CN2CCCCC2)cc1=O	inactive
CC(Nc1ccc(-c2nc(-c3ccco3)no2)cc1[N+](=O)[O-])c1ccccc1 (configuration not stated)	44.7 µM (active)
COc1ccc(C2C(=O)N(C3CCCCCC3)CC(=O)N2CCc2ccc(Cl)cc2)cc1OC (configuration not stated)	inactive
CC1CC(=NNC(=O)C2COc3ccccc3O2)CC(C)(C)C1 (configuration not stated)	inactive
CCOCCCNC(=O)c1c(NC(=O)c2nc(SC)ncc2Cl)sc2c1CCCC2	inactive
C[C@H](CO)N1C[C@H](C)[C@H](CN(C)C(=O)Nc2ccc(C(F)(F)F)cc2)Oc2c(NC(=O)c3ccncc3)cccc2C1=O	56.2 µM (active)
COc1ccccc1-n1c(-c2cc(-c3ccco3)[nH]n2)n[nH]c1=S	44.7 µM (active)
COc1ccc(C)cc1NC(=O)COCc1cc(-c2cccs2)on1	inactive
CCCCC(CCCC)c1ccc(C=Nc2ccc(/C=C/c3ccnc4ccccc34)cc2)cc1	inactive

SMILES	Potency
Cc1cc(-c2n[nH]c(=S)n2-c2ccc(C)c(C)c2)no1	inactive
Cc1cc(C)c2oc(C(=O)Nc3c(C(=O)Nc4ccccc4)oc4ccccc34)cc(=O)c2c1	inactive
Cc1ccc(-c2nc(S(=O)(=O)c3ccc(C)cc3)c(N3CCCCCC3)o2)cc1	inactive
Cc1csc[n+]1CCC1CCCCC1	inactive
CN(Cc1ccco1)S(=O)(=O)c1nnc(NC(=O)c2ccccc2)s1	inactive and 17.8 µM (active)
Cc1nn2c3cc(N4CCOCC4)ccc3nc2c2ccccc12	inactive
COc1ccc(-c2c3c(=O)n(C)c(=O)n(C)c3c3c(C)nc4ccccc4n23)cc1	inactive
CC(/C=C/c1ccccc1)=N\NC(=O)C1CC1(C)c1ccccc1 (configuration not stated)	inactive
O=C(N1CCOCC1)N1CCOCC1	inactive
COc1ccccc1NC(=O)COC(=O)COc1ccccc1F	inactive
COc1ccc(N2C(=O)CC(N3CCC(C(N)=O)CC3)C2=O)cc1 (configuration not stated)	50.1 µM (active)
Nc1ccccc1N	inactive
COC(=O)C1=C(C)N(C(C)c2ccccc2)C(=O)/C1=C\c1ccco1 (configuration not stated)	28.2 µM (active)
CCOc1ccc(C2c3[nH]c4ccccc4c3CCN2Cc2cccn2-c2ncccn2)cc1 (configuration not stated)	inactive
CC(=O)NC(CC(=O)Nc1nc(-c2ccccc2)c(C(C)=O)s1)c1ccccc1 (configuration not stated)	inactive
CCOc1ccc(C(C)=O)cc1COC(=O)CNC(=O)c1cccs1	22.4 µM (active)
C#CC(C)(CC)NC(=O)Cn1nnc(-c2ccc(OCc3c(F)cccc3Cl)cc2)n1 (configuration not stated)	inactive
Cc1ccc(C)c(N2CCN(Cc3nnc(-c4ccccc4)o3)CC2)c1	inactive
COc1ccc(-c2nc3scc(CCNS(=O)(=O)c4cc(F)ccc4OC)n3n2)cc1OC	inactive
O=C(Nc1ccccc1Cl)N1CCC(CN2CCCC2)CC1	inactive
CC(C)c1ccc(NC(=O)CN(C)S(=O)(=O)c2ccc3c(c2)c(=O)n(C)c(=O)n3C)cc1	inactive
Cc1ccc(C)c(OCC(=O)Nc2sc3c(c2C#N)CCCC3)c1C	inactive
CCOc1ccc(C(C)NC(=O)CN2C(=O)NC3(CCCCC3)C2=O)cc1OCC (configuration not stated)	inactive
Cn1c(=O)c(Sc2ccc(Cl)cc2)c(O)c2ccccc21	inactive
O=C(O)CCc1cccnc1	inactive

SMILES	Potency
Cc1ccc(-n2ncc3c(N4CCC(C(N)=O)CC4)ncnc32)cc1	inactive
N#Cc1cccc(CN2CCC(=O)N(CCO)CC2)c1	inactive
Cc1ccccc1-n1nc(C)c2c1N=C1C(Cl)=CC(Cl)=CN1C2c1ccc(C(=O)O)cc1 (configuration not stated)	12.6 µM (active)
O=C(NCCS(=O)(=O)N1CCN(c2ccc(F)cc2)CC1)c1ccccc1Br	inactive
CCOc1ccc(N(Cc2ccccc2)C(=O)c2nc(SCC)ncc2Cl)cc1	inactive
CC(=O)Nc1ccc(S(=O)(=O)N2N=NC3C2C2CC4C3(CN(C(=O)OC(C)(C)C)S4(=O)=O)O2)cc1 (configuration not stated)	inactive
COc1cc(C(=O)NCC(c2ccc(Cl)cc2)N2CCOCC2)cc(OC)c1OC (configuration not stated)	inactive
c1ccc(C2CNCc3c2ccc2ccccc32)cc1 (configuration not stated)	79.4 µM (active)
Cc1ccc(N(CC(=O)NCC(C)c2ccccc2)S(=O)(=O)N(C)C)cc1 (configuration not stated)	inactive
Cc1ccc(CNS(=O)(=O)c2ccc(-c3cc(C(F)(F)F)on3)s2)cc1	inactive
CCc1ccc(S(=O)(=O)c2nnn3c2nc(N2CCN(CC)CC2)c2sccc23)cc1	inactive
CC(C)(C)n1nnnc1C(c1ccc2ncccc2c1)N1CCSCC1 (configuration not stated)	inactive
COC(=O)c1cc(NC(=O)CCc2c(C)nc3c4c(C)cc(C)nc4nn3c2C)cc(C(=O)OC)c1	inactive
CC(CCCc1ccccc1)NC(=O)c1nn(-c2ccc(Cl)cc2)nc1CO (configuration not stated)	inactive
Cc1ccsc1CN(C(=O)c1oc2ccc(Br)cc2c1C)C1CCS(=O)(=O)C1 (configuration not stated)	inactive
Cc1ccc(NC(=O)c2cc(-c3ccc(C)o3)nc3ccccc23)nc1	14.1 µM (active)
COc1cc2[nH]c(=S)n(CCN3CCCCC3C)c(=O)c2cc1OC (configuration not stated)	inactive
CCOc1ccc(C(=O)N2CCN(CCc3ccccn3)CC2)cc1	inactive
Cc1sc(NC(=S)NC(=O)c2cccs2)nc1-c1ccc(CC(C)C)cc1	inactive
NS(=O)(=O)c1ccc(NC(=O)C(=O)Nc2ccc3nc4n(c(=O)c3c2)CCCCC4)cc1	inactive
CC(=O)Nc1ccc(N2C(=O)CC(Sc3nccc(C)n3)C2=O)cc1 (configuration not stated)	inactive
Cc1cccc(NC(=O)CSc2nc3c([nH]c4ccccc43)c(=O)n2-c2cc(C)cc(C)c2)c1	inactive
